Source: PubChem BioAssay
Results filed as inconclusive are left out. The source made the active and inactive calls.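 The calls were made as follows, unless noted: active = normalized viability below 100% at a tested concentration; inactive = the rest.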

Tests used:
[1] = growth inhibition of DIPG glioma cells, dose response, cell-based, SU-DIPG-XVII, MIPE5.0, CellTiter-Glo, qHTS (AID 1347060; cut-off not given, nearly all actives have AC50 up to about 26 µM;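 as to AC50: cells exposed to compound for 48 hours before viability readout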); conditions: SU-DIPG-XVII viability, CellTiter-Glo ATP luminescence
[2] = growth inhibition of DIPG glioma cells, dose response, cell-based, SU-DIPG-XIII, MIPE4.0, CellTiter-Glo, qHTS (AID 1347061; cut-off not given, nearly all actives have AC50 up to about 37 µM;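 also: cells exposed to compound for 48 hours before readout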); conditions: SU-DIPG-XIII viability, CellTiter-Glo ATP luminescence
[3] = viability loss in pontine glioma line – cell-based, SU-DIPG-XXV, MIPE5.0, CellTiter-Glo, qHTS, dose response (AID 1347065; cut-off not given, nearly all actives have AC50 up to about 26 µM;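 also: cells exposed to compound for 48 hours before ATP readout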); conditions: CellTiter-Glo ATP luminescence
[4] = SU-DIPG-VI glioma cell viability, MIPE4.0 library, CellTiter-Glo luminescence, qHTS (AID 1347066; cut-off not given, nearly all actives have AC50 up to about 30 µM;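 also: cells exposed to compound for 48 hours before readout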); conditions: CellTiter-Glo ATP luminescence
[5] = JHH-DIPG-1 glioma cell viability, MIPE5.0 library, CellTiter-Glo luminescence, qHTS (AID 1347067; cut-off not given, nearly all actives have AC50 up to about 26 µM;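 also: cells exposed to compound for 48 hours before readout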); conditions: JHH-DIPG-1 glioma viability, CellTiter-Glo ATP luminescence
[6] = growth inhibition of DIPG glioma cells, dose response, cell-based, SU-DIPG-XIII, MIPE5.0, CellTiter-Glo, qHTS (AID 1347064; cut-off not given, nearly all actives have AC50 up to about 23 µM;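 as to AC50: cells exposed to compound for 48 hours before the viability read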); conditions: SU-DIPG-XIII viability, CellTiter-Glo ATP luminescence
[7] = SU-DIPG-XXV glioma cell viability, MIPE5.0 library, qHTS (AID 1347068; cut-off not given, nearly all actives have IC50 up to about 30 µM;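 as to IC50: cells exposed to compound for 48 hours before viability readout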)
[8] = growth inhibition of DIPG glioma cells, dose response, cell-based, SU-DIPG-IV, MIPE4.0, CellTiter-Glo, qHTS (AID 1347063; cut-off not given, nearly all actives have AC50 up to about 30 µM;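 also: compound exposure lasted 48 hours before the viability readout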); conditions: SU-DIPG-IV viability, CellTiter-Glo ATP luminescence
[9] = modifiers of HSF1 nuclear foci, imaging, Selleck Cancer Library (AID 1347162; in the data active = plate-normalised HSF1 focus index below about 0.46); conditions: human cells, at 10 µM; SSMD: measured here: HSF1 foci SSMD mean; cell count: measured here: cell number; plate-normalised HSF1 focus index: stronger effect = lower value
[10] = ovarian cancer cell viability with rucaparib, profiling panel, oncology-focused library, rucaparib conditional (AID 1508598); conditions: patient-derived ovarian cancer cells, CellTiter-Glo viability, 144 h, stronger effect = lower value
[11] = sensitizers of A549 cells to miR-34 induction, primary screen, imaging, A549 dox-inducible miR-34, nuclei and caspase counts (AID 1347080;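 active = compounds whose cell count with miR-34 switched on is under 0.7 times the count with it off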); conditions: A549 miR-34 inducible, Hoechst nuclei count, 48 h
[12] = survival rescue of mitochondrial mutant cells in low glucose, primary screen, MELAS cybrids, Rieske KO mouse fibroblasts, CellTiter-Glo (AID 1508586;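 active = mean z-score across replicates of 1.96 or higher in either the MELAS or the Rieske mutant cell line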;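 also: z relative to plate mean and SD of compound and empty wells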)
[13] = at 0.000305 µM, OCI-C5x cells, with rucaparib 10 µM, 100% = cells with rucaparib alone
[14] = at 0.000305 µM, OCI-C5x cells, without rucaparib
[15] = at 0.000305 µM, OCI-P5x cells, with rucaparib 20 µM, 100% = cells with rucaparib alone
[16] = at 0.000305 µM, OCI-P5x cells, without rucaparib
[17] = at 0.00122 µM, OCI-C5x cells, with rucaparib 10 µM, 100% = cells with rucaparib alone
[18] = at 0.00122 µM, OCI-C5x cells, without rucaparib
[19] = at 0.00122 µM, OCI-P5x cells, with rucaparib 20 µM, 100% = cells with rucaparib alone
[20] = at 0.00122 µM, OCI-P5x cells, without rucaparib
[21] = at 0.00488 µM, OCI-C5x cells, with rucaparib 10 µM, 100% = cells with rucaparib alone
[22] = at 0.00488 µM, OCI-C5x cells, without rucaparib
[23] = at 0.00488 µM, OCI-P5x cells, with rucaparib 20 µM, 100% = cells with rucaparib alone
[24] = at 0.00488 µM, OCI-P5x cells, without rucaparib
[25] = at 0.0195 µM, OCI-C5x cells, with rucaparib 10 µM, 100% = cells with rucaparib alone
[26] = at 0.0195 µM, OCI-C5x cells, without rucaparib
[27] = at 0.0195 µM, OCI-P5x cells, with rucaparib 20 µM, 100% = cells with rucaparib alone
[28] = at 0.0195 µM, OCI-P5x cells, without rucaparib
[29] = at 0.0781 µM, OCI-C5x cells, with rucaparib 10 µM, 100% = cells with rucaparib alone
[30] = at 0.0781 µM, OCI-C5x cells, without rucaparib
[31] = at 0.0781 µM, OCI-P5x cells, with rucaparib 20 µM, 100% = cells with rucaparib alone
[32] = at 0.0781 µM, OCI-P5x cells, without rucaparib
[33] = at 0.313 µM, OCI-C5x cells, with rucaparib 10 µM, 100% = cells with rucaparib alone
[34] = at 0.313 µM, OCI-C5x cells, without rucaparib
[35] = at 0.313 µM, OCI-P5x cells, with rucaparib 20 µM, 100% = cells with rucaparib alone
[36] = at 0.313 µM, OCI-P5x cells, without rucaparib
[37] = at 1.25 µM, OCI-C5x cells, with rucaparib 10 µM, 100% = cells with rucaparib alone
[38] = at 1.25 µM, OCI-C5x cells, without rucaparib
[39] = at 1.25 µM, OCI-P5x cells, with rucaparib 20 µM, 100% = cells with rucaparib alone
[40] = at 1.25 µM, OCI-P5x cells, without rucaparib
[41] = at 5 µM, OCI-C5x cells, with rucaparib 10 µM, 100% = cells with rucaparib alone
[42] = at 5 µM, OCI-C5x cells, without rucaparib
[43] = at 5 µM, OCI-P5x cells, with rucaparib 20 µM, 100% = cells with rucaparib alone
[44] = at 5 µM, OCI-P5x cells, without rucaparib
[45] = stronger effect = lower value, cell number ratio, induced over uninduced
[46] = measured here: relative caspase fold change +Dox/-Dox
[47] = measured here: total cells with miR-34 induction, stronger effect = lower value
[48] = measured here: total cells without miR-34 induction
[49] = MELAS cybrid survival, CellTiter-Glo 48 h, stronger effect = higher value
[50] = Rieske KO mouse fibroblast survival, CellTiter-Glo 72 h

Cc1c[nH]c(/C=C2\C(=O)Nc3ccccc32)c1CCC(=O)O
active: AC50 [1] 14.8 µM | AC50 [2] 5.9 µM | AC50 [3] 10.5 µM | AC50 [5] 16.6 µM
inactive: outcome [4]

CC#CCn1c(N2CCC[C@@H](N)C2)nc2c1c(=O)n(Cc1nc(C)c3ccccc3n1)c(=O)n2C
inactive: outcome [1] | outcome [2] | outcome [6] | outcome [3] | outcome [4] | outcome [5] | outcome [7]

C[C@]12CC[C@@H]3c4ccc(O)cc4CC[C@H]3[C@@H]1[C@@H](O)[C@@H](O)[C@@H]2O
inactive: outcome [1] | outcome [2] | outcome [8] | outcome [4] | outcome [5] | outcome [7]

CN[C@@H](C)C(=O)N[C@H]1CN(C(=O)CC(C)C)CC[C@H]2CC[C@@H](C(=O)NC(c3ccccc3)c3ccccc3)N2C1=O
2.71: SSMD [9]
inactive: outcome [1] | outcome [2] | outcome [3] | outcome [4] | outcome [5] | outcome [7] | plate-normalised HSF1 focus index [9] 1.1
7260: cell count [9]

CO[C@@H](C(=O)N1Cc2[nH]nc(NC(=O)c3ccc(N4CCN(C)CC4)cc3)c2C1)c1ccccc1
6850: cell count [9]
active: AC50 [1] 0.525 µM | AC50 [2] 1.87 µM | AC50 [6] 1.05 µM | AC50 [3] 0.372 µM | viability [10, 14] 95% | viability [10, 15] 88.8% | viability [10, 16] 84.6% | viability [10, 19] 89.5% | viability [10, 20] 84.3% | viability [10, 21] 96% | viability [10, 23] 91.4% | viability [10, 24] 88.2% | viability [10, 25] 96.4% | viability [10, 26] 81% | viability [10, 27] 95.5% | viability [10, 28] 93.2% | viability [10, 29] 57.5% | viability [10, 30] 79.9% | viability [10, 31] 91.5% | viability [10, 32] 73.7% | viability [10, 33] 66.2% | viability [10, 34] 89.6% | viability [10, 35] 75.2% | viability [10, 36] 64.1% | viability [10, 37] 84.8% | viability [10, 39] 72.6% | viability [10, 40] 60% | viability [10, 41] 71.1% | viability [10, 42] 88.4% | viability [10, 43] 19.1% | viability [10, 44] 17%
inactive: outcome [4] | plate-normalised HSF1 focus index [9] 1.1 | viability [10, 13] 122% | viability [10, 17] 113% | viability [10, 18] 106% | viability [10, 22] 104% | viability [10, 38] 112%
1.91: SSMD [9]

CO[C@H]1C[C@@H]2CC[C@@H](C)[C@@](O)(O2)C(=O)C(=O)N2CCCC[C@H]2C(=O)O[C@H]([C@H](C)C[C@@H]2CC[C@@H](OC(=O)C(C)(CO)CO)[C@H](OC)C2)CC(=O)[C@H](C)/C=C(\C)[C@@H](O)[C@@H](OC)C(=O)[C@H](C)C[C@H](C)/C=C/C=C/C=C/1C
inactive: outcome [2] | plate-normalised HSF1 focus index [9] 1.05
active: AC50 [1] 14.4 µM | AC50 [3] 12.9 µM | AC50 [4] 9.35 µM | AC50 [5] 14.4 µM
0.578: SSMD [9]
6900: cell count [9]

COc1cc(Nc2ncc(F)c(Nc3ccc4c(n3)N(COP(=O)(O)O)C(=O)C(C)(C)O4)n2)cc(OC)c1OC
-0.181: z-score [12, 50]
-2.78: SSMD [9]
0.912: fold change [11, 46]
7320: cell count [9]
active: AC50 [1] 1.05 µM | AC50 [2] 1.87 µM | AC50 [8] 3.32 µM | AC50 [6] 3.72 µM | AC50 [3] 3.72 µM | IC50 [7] 4.68 µM
1190: cell count [11, 48]
inactive: fold change [11, 45] 0.857 | plate-normalised HSF1 focus index [9] 0.825 | z-score [12, 49] -0.637
1024: cell count [11, 47]

CS(=O)(=O)N1CCN(Cc2cc3nc(-c4cccc5[nH]ncc45)nc(N4CCOCC4)c3s2)CC1
active: AC50 [1] 1.18 µM | AC50 [2] 5.26 µM | AC50 [8] 0.166 µM | AC50 [6] 1.32 µM | AC50 [3] 0.661 µM | IC50 [7] 4.17 µM | z-score [12, 49] 3.74 | viability [10, 15] 98.9% | viability [10, 16] 94.9% | viability [10, 19] 98.2% | viability [10, 20] 92.1% | viability [10, 23] 94.4% | viability [10, 24] 93.2% | viability [10, 27] 96.3% | viability [10, 28] 87.5% | viability [10, 31] 92.7% | viability [10, 32] 88.1% | viability [10, 35] 72.6% | viability [10, 36] 78.2% | viability [10, 39] 82.3% | viability [10, 40] 82.1% | viability [10, 43] 54.2% | viability [10, 44] 70.8%
1570: cell count [11, 48]
1: z-score [12, 50]
0.859: fold change [11, 46]
1360: cell count [11, 47]
inactive: fold change [11, 45] 0.864 | plate-normalised HSF1 focus index [9] 0.899 | viability [10, 13] 111% | viability [10, 14] 127% | viability [10, 17] 121% | viability [10, 18] 119% | viability [10, 21] 109% | viability [10, 22] 120% | viability [10, 25] 111% | viability [10, 26] 118% | viability [10, 29] 114% | viability [10, 30] 108% | viability [10, 33] 105% | viability [10, 34] 107% | viability [10, 37] 125% | viability [10, 38] 123% | viability [10, 41] 114% | viability [10, 42] 120%
-1.97: SSMD [9]
6530: cell count [9]

NC(=O)c1c(OCc2c(F)cc(Br)cc2F)nsc1NC(=O)NCCCCN1CCCC1
active: AC50 [1] 4.68 µM | AC50 [2] 6.62 µM | AC50 [6] 3.32 µM | AC50 [3] 3.32 µM | AC50 [5] 18.6 µM | IC50 [7] 23.5 µM
